HTT cytoprotect = Huntington cell model cytoprotection by ATP luminescence; PC12 HTT-Q103 induced, cytoprotection, ATP luminescence, 40 h; Potency, µM (series often up to 56.4 µM), for inactives: cytoprotection (ATP increase), hits mostly activators; 230,000 tested, 0.14% active; AID 1471; note: % of control where 0% means no effect; nearly all actives have a fitted effect of over 45% in size
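Cells were plated at 1500 per well in phenol red-free DMEM with 5% equine and 5% calf serum. Tebufenozide (100 nM final) and compounds were added, then ATPlite reagent, and luminescence was read.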
ALDH1A1 block = blocks purified human ALDH1A1 activity. P00352. Purified ALDH1A1, NADH fluorescence, propionaldehyde substrate. Potency, µM (doses to about 75.3 µM), for the others: at the highest dose activity, negative = inhibition, most hits filed as inhibitors. 220,000 tested, 7.3% active. AID 1030; active = well fitted inhibition curve with a large enough effect, not every such curve was filed as active; inconclusive = small, poorly fitted or top-dose-only effect, or another doubt; inactive = no such curve, though single readings can be large or run the other way;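 note: plate controls were no enzyme wells and a reference inhibitor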
Target sequence (P00352 whole entry, looked up): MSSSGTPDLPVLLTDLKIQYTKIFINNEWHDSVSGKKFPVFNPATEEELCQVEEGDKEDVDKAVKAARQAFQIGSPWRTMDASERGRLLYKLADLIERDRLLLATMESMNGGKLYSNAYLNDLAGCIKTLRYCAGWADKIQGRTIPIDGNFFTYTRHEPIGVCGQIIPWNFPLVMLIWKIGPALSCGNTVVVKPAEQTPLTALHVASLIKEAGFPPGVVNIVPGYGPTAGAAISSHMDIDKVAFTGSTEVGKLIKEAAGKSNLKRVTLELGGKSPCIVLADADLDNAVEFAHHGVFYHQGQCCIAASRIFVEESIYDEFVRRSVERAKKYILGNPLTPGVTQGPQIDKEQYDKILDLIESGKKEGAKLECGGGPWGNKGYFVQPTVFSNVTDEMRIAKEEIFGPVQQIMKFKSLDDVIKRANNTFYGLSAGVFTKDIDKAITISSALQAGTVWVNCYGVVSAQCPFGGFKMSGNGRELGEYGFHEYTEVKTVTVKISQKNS
LMNA splice mod = changes lamin A minigene splicing in HeLa cells | HeLa LMNA splicing GFP/RFP minigene ratio, 48 h | Potency, µM (highest dose often 46.1 µM), inactives show at the highest dose ratio change, negative = inhibition, actives largely listed as inhibitors | 200,000 tested, 0.01% active | AID 1487; active = well fitted inhibition curve with a large enough effect in the signal ratio, with a control signal flat, not every such curve was filed as active; inconclusive = small, poorly fitted or top-dose-only effect, or effect the other way, or a change in a side signal; the % refers to the signal ratio; note: % is set by controls: 0 for no effect and ±100 for the full control effect
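S3 HeLa cells stably expressing lamin A-EGFP splicing minigene plus DsRed2, 600 cells/well, 48 h compound exposure at 37C. Laser-scanning cytometry; analysed as GFP (500-530 nm)/RFP (575-640 nm) total intensity ratio; 0.5% DMSO vehicle.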
HttQ103 aggreg = reduces HttQ103-GFP aggregates in PC12 cells; Potency, µM (titrated, usually from 46.1 µM), inactives show top-dose activity change, negative = inhibition, most hits filed as inhibitors; PC12 HttQ103-GFP aggregates, Acumen cytometry, 40 h; AID 1688; 220,000 tested, 1.1% active; note: % is set by controls: 0 for no effect and ±100 for the full control effect; nearly all actives have a fitted effect of over 60% in size
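Using laser scanning cytometry, GFP-positive aggregates were counted after lysis of PC12 cells induced with 100 nM tebufenozide to express HTT exon 1 Q103–GFP. Compounds were tested in titration.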
HPGD block = blocks human HPGD enzyme activity; purified HPGD, NADH fluorescence kinetic, PGE2 substrate; Potency, µM, for inactives: top-dose activity change, negative = inhibition, actives largely listed as inhibitors; 150,000 tested, 4.3% active; active = well fitted inhibition curve with a large enough effect, not every such curve was filed as active; inconclusive = small, poorly fitted or top-dose-only effect, or another doubt; inactive = no such curve, though single readings can be large or run the other way; note: % is set by controls: 0 for no effect and ±100 for the full control effect
Target sequence (P15428 whole entry, looked up): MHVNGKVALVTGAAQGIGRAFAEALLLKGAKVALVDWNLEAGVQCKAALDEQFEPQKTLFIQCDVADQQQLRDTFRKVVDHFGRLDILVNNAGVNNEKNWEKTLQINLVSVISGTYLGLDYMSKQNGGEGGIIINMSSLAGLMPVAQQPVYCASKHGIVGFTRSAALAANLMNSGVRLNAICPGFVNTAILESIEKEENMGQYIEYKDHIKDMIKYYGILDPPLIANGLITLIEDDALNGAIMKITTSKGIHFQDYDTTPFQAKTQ
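NADH formation kinetics: reaction with 30 uM PGE2 and 1 mM NAD+ (final), 20 nM enzyme, Tris-HCl pH 8 with Tween 20, after 15 min compound preincubation at room temperature. Fluorescence change, last versus first of five reads.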
Starred values were filed as active, the others as inactive; ? = inconclusive; . = no result shown; [ ] = remark or other dose. Shown are actives, neighbours in structure and some others; about 8.8% of the full set was active somewhere. Unless noted, calls come from the whole dose curve; as a rule, active = well fitted curve in the direction sought with a large enough effect; inconclusive = small, poorly fitted or top-dose-only effect, or another doubt; inactive = no such curve, though single readings can be large; an effect the other way counts as inactive or inconclusive. Potency is the fitted concentration of half-maximal effect.

SMILES	HTT cytoprotect	ALDH1A1 block	LMNA splice mod	HttQ103 aggreg	HPGD block
CCCOn1c(OCC(C)C)nc2ccccc2c1=O	-24.7%[0.074 µM]	22.4µM*	16.0%	4.3%	-15.4%
CCc1nc(NC(C)C)c2oc3ccccc3c2n1	-26.9%	?	11.7%	-13.6%	-12.7%
COc1cc(CN2CCNC(=O)C2CC(=O)NCCC2=CCCCC2)cc(OC)c1 (configuration not stated)	11.0%[10 µM]	20µM*	?	-4.1%[9.22 µM]	.
CC1(C)Cc2nc3nc(SCC(=O)NCCc4ccccc4)n(-c4ccccc4)c(=O)c3cc2CO1	?	2.51µM*	10.5%	?	-14.1%
CC(C)c1onc(C(=O)N2CCCCC2)c1[N+](=O)[O-]	13.8%[10 µM]	?	-15.0%	12.3%	14.1µM*
O=C(c1ccccc1F)N1CCN(c2ccc([N+](=O)[O-])c(N3CCOCC3)c2)CC1	7.0%[10 µM]	0.708µM*	.	19.4%[9.22 µM]	.
O=C(Nc1nccs1)C(c1ccccc1)N1CCCC1 (configuration not stated)	1.41µM*	1.9%	.	-5.4%	.
Cc1noc(/C=C/c2nn(C)cc2Cl)c1[N+](=O)[O-]	-40.2%[10 µM]	8.91µM*	.	-2.7%[9.22 µM]	.
COc1ccc(OC)c(C2C(C(C)=O)=C(O)C(=O)N2Cc2cccnc2)c1 (configuration not stated)	-8.7%[10 µM]	28.2µM*	-4.4%	-5.0%	-11.5%
CCOCCOc1nc(C)cc(C)c1S(=O)(=O)c1ccccc1C	22.5%[10 µM]	0.3%	4.1%[46 µM]	4.1%	.
Cn1cccc1/C=N/n1c(-c2ccc(C(C)(C)C)cc2)n[nH]c1=S	-16.3%	?	-5.1%	-1.7%	11.2µM*
O=C(CSc1nccn1Cc1ccc(Cl)cc1)Nc1ccc2c(c1)OCCO2	.	.	11.4%[46 µM]	.	.
CCN(CC)S(=O)(=O)c1ccc(Oc2cccc(C(C)=O)c2)nc1	7.0%	14.1µM*	?	5.62µM*	-13.5%
CN(C)C(=O)n1nnnc1Cc1ccc(-c2ccccc2)cc1	-310.1%	1µM*	.	.	-10.9%
Cc1ccc(NC(=O)C2CCN(S(=O)(=O)c3cccc4nonc34)CC2)nc1	-8.0%	?	?	-5.4%	.
CN(C)c1ccc(C=NCCC2(O)CCOC(C)(C)C2)cc1 (configuration not stated)	-8.2%[10 µM]	0.562µM*	-10.4%	-9.7%	-18.8%
CC(C)(C)c1ccc(Cn2nnc3c(=O)[nH]c(C4CCCN(C(=O)Cc5cccs5)C4)nc32)cc1 (configuration not stated)	22.8%[10 µM]	?	?	-18.2%	-6.7%
Nc1nc(SCC(=O)Nc2cc(C(F)(F)F)ccc2N2CCOCC2)n[nH]1	-14.5%	22.4µM*	13.7%[46 µM]	0.3%	.
Cc1cc(C)cc(N2C(=O)CC(Sc3ccccc3C(=O)O)C2=O)c1 (configuration not stated)	15.8%[10 µM]	.	.	17.7%[9.22 µM]	.
Cc1cccc(/C=C/C(=O)c2ccc(NC3=NCCCS3)cc2)c1	-15.3%[10 µM]	-11.9%	?	23.9%	-21.6%
O=C(O)C1OC(Oc2cc3oc(-c4ccccc4)cc(=O)c3c(O)c2O)C(O)C(O)C1O (configuration not stated)	.	?	?	-20.2%	4.47µM*
CCn1cnc2sc(C(=O)Oc3ccc(Br)cc3)c(C)c2c1=O	-27.5%	14.3%	.	-0.1%	.
CCOC(=O)c1ccc(/C=C2/C=C(c3ccccc3)N(c3ccc(Cl)c(C(=O)O)c3)C2=O)cc1	.	11.2µM*	?	-0.3%	-23.4%
CCOC(=O)c1c(C)c(C(=O)Nc2ccc3c(c2)OCCO3)c(C)n1CC	-30.9%	-8.0%	?	-12.0%	-10.6%
COc1ccc(C(=O)COC(=O)CNC(=O)C2CCCCC2)c(OC)c1	9.8%	?	16.7%	1.9%[9.22 µM]	25.1µM*
SMILES	HTT cytoprotect	ALDH1A1 block	LMNA splice mod	HttQ103 aggreg	HPGD block
COc1cc(OC)c(-c2nn3c(C4CCCCC4)nnc3s2)cc1OC	14.0%[10 µM]	?	-4.5%	15.1%	?
CCN(CC)CCNC(CC(=O)Nc1ccc(Cl)cc1Cl)C(=O)O (configuration not stated)	5.5%[1.9 µM]	7.08µM*	4.3%	0.8%	6.1%
CCCn1ccc2c(OCC(=O)Nc3ccc(C(F)(F)F)cc3)cccc2c1=O	.	.	11.7%[46 µM]	.	.
COc1ccc(NC(=S)N(CCc2c(C)[nH]c3ccccc23)Cc2cccnc2)cc1	.	-5.2%	?	-9.1%	-13.1%
COc1ccc(CCNC(=O)c2cnn(-c3cccc(C)c3)c2C2CCN(C(=O)OC(C)(C)C)CC2)cc1OC	.	.	1.6%[46 µM]	.	.
O=Cc1ccnc(-c2ccc(OC(=O)c3ccco3)cc2)n1	-1.6%	?	?	9.5%	.
COc1ccc(/C=N/NC(=S)N[C@H]2CC3CCC2C3)cc1 (some centres not stated)	10.2%[10 µM]	?	.	9.9%[9.22 µM]	.
COc1ccc2cc1Oc1ccc(cc1)C[C@@H]1c3c(cc(OC)c4c3Oc3cc5c(cc3O4)CCN[C@H]5C2)CCN1C	17.9%[10 µM]	3.2%[13.5 µM]	.	.	-1.2%
COc1ccc(-n2c(Cc3ccccc3)nnc2SCC(=O)N2CCCc3ccccc32)cc1	2.1%[10 µM]	11.2µM*	0.9%	-7.3%	-17.2%
CCOc1ccc(Cc2onc3c2C(=O)CC(C)(C)C3)cc1OCC	-33.4%	8.91µM*	21.5%[46 µM]	-4.3%	.
O=C(CN1CCN(CC(=O)Nc2ccccc2F)CC1)Nc1ccc2c(c1)OCCO2	-26.8%	28.2µM*	.	-10.2%	.
COc1ccc(NS(=O)(=O)c2cccc(-c3n[nH]c(=S)n3Cc3ccccc3)c2)cc1	-49.8%	0.447µM*	?	-8.4%	.
Cc1ccc(NCc2nnc(SCC(=O)Nc3cccc(O)c3)n2CC2CCCO2)c(C)c1 (configuration not stated)	-14.2%	3.98µM*	7.3%	13.5%	-8.2%
CCOC(=O)c1c(-c2ccc(-c3ccccc3)cc2)csc1NC(=O)C1C2CCC(O2)C1C(=O)O (configuration not stated)	-38.1%	?	13.3%	16.2%	14.1µM*
COc1ccccc1NS(=O)(=O)c1cc(NC(=O)c2ccncc2)ccc1N1CCOCC1	-12.6%[10 µM]	?	-7.8%	-2.1%	-24.2%
O=C(Oc1ccccc1/C=C\C(=O)c1cc2ccccc2o1)c1cccc(F)c1	8.4%[10 µM]	8.91µM*	?	?	?
CN(Cc1ccccc1)C(=O)c1ccc2c(c1)N(Cc1ccccc1Cl)C(=O)c1ccccc1S2	.	.	-13.2%[46 µM]	.	.
O=C(OCC(=O)N1CCCC1)c1ccccc1OCc1ccccc1	11.5%[10 µM]	0.2%	-9.4%	2.5%	0.7%
COc1ccc(Cl)cc1NC(=O)C1CCCN(c2ncnc3onc(C)c23)C1 (configuration not stated)	.	.	-4.6%[46 µM]	.	.
COc1ccccc1CNC(=O)C(C)NS(=O)(=O)c1ccc(Br)cc1 (configuration not stated)	4.7%[1.9 µM]	28.2µM*	-8.1%	6.9%	-4.7%
COc1ccccc1-c1ccc(=O)n(CC(=O)Nc2ccc(C(=O)N3CCCC3)cc2)n1	-11.8%	?	-5.2%	0.4%	14.1µM*
O=c1[nH]c(SCc2ccccc2Cl)nc2[nH]ncc12	-40.9%	3.8%	-14.3%[46 µM]	-15.2%	.
COc1ccc(NC(=O)C(c2ccc(OC)cc2)N(Cc2ccco2)C(=O)CC2NC(=O)NC2=O)cc1 (configuration not stated)	-45.3%	-6.4%	.	6.4%	.
O=S(=O)(c1ccccc1)N1CCC[C@@]2(CCN(C(c3ccccc3)c3ccccc3)C2)C1	-56.3%	-3.2%	.	.	-11.7%

Screens from PubChem BioAssay.
